Eight molecules from PubChem BioAssay (NCI) can be followed below.

The panel holds about 83,000 compounds, 20% with a hit somewhere; the sample as a whole holds those more often.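 In brief: 96-well plates, 48 h treatment, single concentration, percent growth endpoint.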 A number with no mark means an inactive call. The source made the active and inactive calls. How the source made its calls: active means growth percent below 10; inactive means the rest.

Among the test systems are SR leukemia; RPMI-8226 leukemia; OVCAR-8 ovarian; OVCAR-5 ovarian; OVCAR-4 ovarian; SK-OV-3 ovarian; IGROV1 ovarian; OVCAR-3 ovarian; HS 578T breast; NCI/ADR-RES ovarian; T-47D breast; BT-549 breast; MDA-MB-435 melanoma; SW-620 colon; MCF7 breast; HCT-116 colon; HCC-2998 colon; KM12 colon.
Common to all, as to experiment: NCI-60 one-dose screen, 48 h (100 = growth as untreated, 0 = no growth, -100 = all killed)
Details in all cases: 10 µM unless noted

`Cc1ccc2c(n1)C(=O)C(Cl)=C(Nc1ccc(C(F)(F)F)cc1)C2=O`: the growth with SR leukemia is 10.5%; with RPMI-8226 leukemia, -8.81% (active); in the assay with OVCAR-8 ovarian, 39.3%; in the assay with OVCAR-5 ovarian it was 110%; in the assay with OVCAR-4 ovarian, -96.4% (active); in the assay with SK-OV-3 ovarian, 82.2%. For the same molecule, the growth is -58.2% (active) with IGROV1 ovarian; -48.6% (active) in the assay on OVCAR-3 ovarian; 94.1% with HS 578T breast; 87.6% in the assay on NCI/ADR-RES ovarian; -25.5% (active) with T-47D breast; 130% with BT-549 breast. Also, the growth is 95.8% in the assay with MDA-MB-435 melanoma; -10.5% (active) with SW-620 colon; -56.1% (active) in the assay with MCF7 breast; 1.42% (active) in the assay with HCT-116 colon; 97.9% with HCC-2998 colon; 98.2% with KM12 colon.

With `O=C(CCCCCCNC(=O)C(O)(O)C(F)(F)F)Nc1ncc(-c2ccc(Br)cc2)s1`, the growth with SR leukemia was 8.24% (active); with RPMI-8226 leukemia, 11.2%; with OVCAR-8 ovarian, 1.13% (active); in the assay with OVCAR-5 ovarian it was -2.49% (active); with OVCAR-4 ovarian, 21.8%; with SK-OV-3 ovarian, -14.6% (active). Besides, the growth with IGROV1 ovarian was -21.8% (active); with OVCAR-3 ovarian, -58.1% (active); in the assay on HS 578T breast it was 16.6%; in the assay on NCI/ADR-RES ovarian it was -4.64% (active); with T-47D breast it was 3.85% (active); in the assay with BT-549 breast it was -20.5% (active). Also, the growth in the assay with MDA-MB-435 melanoma was 6.58% (active); in the assay on SW-620 colon, -16.2% (active); in the assay with MCF7 breast, 6.6% (active); with HCT-116 colon, -26.3% (active); with HCC-2998 colon, -54.6% (active); in the assay with KM12 colon, -67% (active).

As to `N#Cc1c(-c2cccs2)cc(-c2cnccn2)nc1SCC(=O)N/N=C/c1ccncc1`, the growth with SR leukemia was 93.6%; with RPMI-8226 leukemia, 103%; with OVCAR-8 ovarian, 103%; in the assay on OVCAR-5 ovarian, 114%; with OVCAR-4 ovarian, 111%; with SK-OV-3 ovarian it was 109%. The growth with IGROV1 ovarian was 104%; in the assay with OVCAR-3 ovarian it was 117%; in the assay on HS 578T breast it was 109%; in the assay on NCI/ADR-RES ovarian, 108%; in the assay with T-47D breast, 101%; with BT-549 breast it was 113%. Also, the growth in the assay on MDA-MB-435 melanoma is 104%; in the assay with SW-620 colon it was 112%; with MCF7 breast, 92.5%; in the assay with HCT-116 colon it was 101%; in the assay with HCC-2998 colon it was 109%; with KM12 colon it was 100%.

With `COc1ccc(C(C)=C(c2ccc(OCCN(C)C)cc2)c2ccc(OCCN(C)C)cc2)cc1`, the growth is -46.5% (active) in the assay on SR leukemia; -48.5% (active) with RPMI-8226 leukemia; -2.55% (active) in the assay on OVCAR-8 ovarian; -5.23% (active) in the assay on OVCAR-5 ovarian; -35.4% (active) in the assay on OVCAR-4 ovarian; -5.19% (active) in the assay with SK-OV-3 ovarian. Further, the growth is -24.6% (active) with IGROV1 ovarian; -46.2% (active) with OVCAR-3 ovarian; -46.7% (active) with HS 578T breast; 0.85% (active) in the assay on NCI/ADR-RES ovarian; -60.6% (active) in the assay with T-47D breast; -27.3% (active) in the assay on BT-549 breast. In addition, the growth in the assay on MDA-MB-435 melanoma was -75.7% (active); in the assay on SW-620 colon it was -65.8% (active); in the assay with MCF7 breast it was -67.6% (active); with HCT-116 colon it was -81% (active); in the assay on HCC-2998 colon, -69.4% (active); in the assay on KM12 colon, -8.05% (active).

In the case of `O=C(Nc1cccc(Cl)c1)Nc1nc2cc([N+](=O)[O-])ccc2o1`, the growth in the assay with SR leukemia was 57.8%; in the assay with RPMI-8226 leukemia, 35.8%; with OVCAR-8 ovarian, 33.9%; in the assay with OVCAR-5 ovarian, 75.5%; with OVCAR-4 ovarian, 3.58% (active); in the assay with SK-OV-3 ovarian, 74.3%. Besides, the growth is 44.9% in the assay with IGROV1 ovarian; -0.896% (active) with OVCAR-3 ovarian; 71.4% in the assay with HS 578T breast; 22.6% in the assay on NCI/ADR-RES ovarian; 15.4% in the assay on T-47D breast; 67.1% with BT-549 breast. Also, the growth in the assay with MDA-MB-435 melanoma is 40.9%; in the assay with SW-620 colon, 22.3%; with MCF7 breast it was 36.8%; in the assay with HCT-116 colon, 26.8%; with HCC-2998 colon it was 39%; with KM12 colon, 26.5%.

With `O=C(NNc1nc2cc(F)cc(F)c2n2cccc12)c1cccnn1`, the growth is 14.8% in the assay with SR leukemia; 11.8% with RPMI-8226 leukemia; 19% in the assay with OVCAR-8 ovarian; 46.3% in the assay on OVCAR-5 ovarian; 4.96% (active) in the assay on OVCAR-4 ovarian; -1.52% (active) with SK-OV-3 ovarian. The growth in the assay with IGROV1 ovarian was 13.5%; with OVCAR-3 ovarian, 14%; in the assay on HS 578T breast it was 32%; with NCI/ADR-RES ovarian, 0.935% (active); in the assay on T-47D breast, 9.21% (active); in the assay with BT-549 breast, 31.5%. In addition, the growth is 24% in the assay with MDA-MB-435 melanoma; 22.1% with SW-620 colon; 10.4% with MCF7 breast; 22.4% in the assay with HCT-116 colon; 65.6% with HCC-2998 colon; 24.2% in the assay with KM12 colon.

On to `Clc1cccc(/C=N/Nc2nc(N/N=C/c3cccc(Cl)c3)nc(N3CCOCC3)n2)c1`, for which the growth is 7.7% (active) with SR leukemia; 38.8% in the assay with RPMI-8226 leukemia; 49.5% in the assay on OVCAR-8 ovarian; 95.5% in the assay with OVCAR-5 ovarian; 66.4% with OVCAR-4 ovarian; 130% in the assay on SK-OV-3 ovarian. The growth was 50.7% in the assay on IGROV1 ovarian; 56.3% with OVCAR-3 ovarian; 67.5% in the assay with HS 578T breast; 61.8% in the assay with NCI/ADR-RES ovarian; 68.5% with T-47D breast; 92.7% in the assay with BT-549 breast. For the same molecule, the growth in the assay with MDA-MB-435 melanoma is 49.3%; in the assay on SW-620 colon, 18.1%; in the assay with MCF7 breast it was 43%; in the assay with HCT-116 colon it was 22.8%; in the assay on HCC-2998 colon, 59%; with KM12 colon it was 30.2%.

For the molecule `COc1cccc2c1[C@H](OC)[C@]13O[C@@]1(C2=O)[C@H](O)[C@H](C)[C@@](O)(C(=O)[C@@H]1O[C@H]1C)[C@@H]3O`, the growth in the assay with SR leukemia was -30% (active); in the assay with RPMI-8226 leukemia, -27.5% (active); in the assay with OVCAR-8 ovarian, -13.2% (active); with OVCAR-5 ovarian it was 6.04% (active); in the assay on OVCAR-4 ovarian, -13.3% (active); in the assay on SK-OV-3 ovarian it was -10.4% (active). Further, the growth is 7.69% (active) in the assay with IGROV1 ovarian; -34.6% (active) with OVCAR-3 ovarian; -30% (active) with HS 578T breast; -23% (active) in the assay with NCI/ADR-RES ovarian; -11.8% (active) with T-47D breast; -39.6% (active) with BT-549 breast. Further, the growth in the assay on MDA-MB-435 melanoma was -72.7% (active); with SW-620 colon, -14.7% (active); with MCF7 breast it was -21.3% (active); in the assay on HCT-116 colon, -26.8% (active); in the assay on HCC-2998 colon, -79.3% (active); in the assay with KM12 colon, -31.1% (active).
